Where “and” joins values, the source holds several entries; their conditions need not be identical. Equal entries are not always repeated. Records with an inconclusive call do not appear. Where a call stands in place of a potency, no number is given. Some structures have more than one record in an assay (separate samples or runs), and their calls can disagree. Calls of active or inactive are those of the source. Unless noted, calls come from the whole dose curve; as a rule, active = well fitted curve in the direction sought with a large enough effect; inconclusive = small, poorly fitted or top-dose-only effect, or another doubt; inactive = no such curve, though single readings can be large; an effect the other way counts as inactive or inconclusive.
How the values were obtained:
[1] = S16 Schwann cell PMP22 intronic element beta-lactamase assay (AID 624044; calls by dose curve; note: nearly all actives have a fitted effect of over 15% in size); settings: S16 rat Schwann cells, PMP22 element beta-lactamase FRET, 24 h; ratio activity, negative = inhibition: at 38.3 µM (top of the series) unless noted
Summary of the method: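 Rat S16 Schwann cells with beta-Lac driven by a PMP22 intronic element, compound-treated 24 h at 37 °C. LiveBLAzer FRET B/G read: 460 nm normalized to potassium clavulanate vs DMSO; 535 nm FRET as viability; concentration-effect curves classified.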

[2] = S16 Schwann cell viability assay (CellTiter-Glo assay) (AID 624031);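 note: native untransfected S16 rat Schwann cells; cellular ATP luminescence as a viability measure; nearly all actives have a fitted effect of over 70% in size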
Summary of the method: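 Concentration-effect curves come from CellTiter-Glo luminescence of S16 rat Schwann cells after 24 h compound exposure. Each reading was normalized to DMSO wells (0%) and wells without cells, and curves were ranked by r2 and response magnitude.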

[3] = S16 Schwann cell PMP22 intronic element firefly luciferase assay (AID 624032); note: nearly all actives have a fitted effect of over 30% in size; note: potency is the fitted concentration of half-maximal effect
Summary of the method: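 Rat S16 Schwann cells stably carrying a PMP22 intronic element-driven Fluc reporter were seeded overnight, then exposed to compounds for 24 h at 37 °C. Luminescence was normalized to PTC124 (positive control) and DMSO (0% activity).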

[4] = qHTS assay for small molecule agonists of the antioxidant response element (ARE) signaling pathway (AID 651741; active = well fitted activation curve with a large enough effect in the signal ratio; the % refers to the signal ratio; note: potency is the fitted concentration of half-maximal effect)
Summary of the method: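 Compounds in DMSO are pinned onto HepG2 ARE-bla cells (2,000/well) that were preincubated 5 h; plates stay 16 h at 37 C, then beta-lactamase activity is detected with LiveBLAzer B/G substrate by fluorescence.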

[5] = biological target: Glutaminase kidney isoform, mitochondrial (Homo sapiens) (UniProt O94925); assay: qHTS for Inhibitors of Glutaminase (GLS): LOPAC Validation (AID 624146); settings: glutaminase enzyme activity inhibition; note: potency is the fitted concentration of half-maximal effect; nearly all actives have a fitted effect of over 60% in size
Source text: Glutaminase (GLS) catalyzes the hydrolysis of glutamine into glutamate and ammonia. It plays a critical role in glutaminolysis, which is an important energy source for proliferating cells. It was shown that c-Myc, an oncogenic transcription factor known to regulate microRNAs and to stimulate cell proliferation, increases glutamine metabolism by stimulating the expression of GLS via direct suppression of miR23a and miR23b.
GLS is also thought to play a pathogenic role on HAD using a human HIV-1 infected macrophage system. […] GLS inhibition limits glutamate release and provides neuroprotection against HIV-1 infected macrophages.
The overall goal of this project is to identify small molecule inhibitors of GLS through quantitative high throughput screening (qHTS) of the MLSMR. A validated potent and selective inhibitor can be used as a tool molecule to further study the pharmacology of its target as well as explore its potential therapeutic application in cancer and inflammatory neurological disorders, such as HIV1-associated dementia (HAD) and multiple sclerosis.
NIH Chemical Genomics Center [NCGC] […]
Three 3 uL of hKGA is dispensed into black well 1536-well plates in 45 mM KH2PO4 (pH 8.2), 0.02% Tween-20. […] Plate is centrifuged for 25 sec before an initial fluorescence read is obtained on the ViewLux, after 30 min of RT incubation, the final read is taken on the ViewLux.

[6] = qHTS of Trypanosoma Brucei Inhibitors: LOPAC Validation (AID 624147)
Summary of the method: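 Assay buffer: 50 mM TEA pH 7.2, 100 mM KCl, 10 mM MgCl2, 0.05% BSA, 0.01% Tween-20. Pyruvate kinase from T. brucei plus substrate met compound, then ADP (130 uM final). Luminescence was read post 45 min RT.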

[7] = biological target: Glucagon-like peptide 1 receptor (Homo sapiens) (UniProt P43220); assay: qHTS of GLP-1 Receptor Agonists: LOPAC Validation (AID 624148);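 note: higher luminescence signal means agonism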
Summary of the method: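 HEK293 cells stably co-expressing a cAMP-responsive luciferase reporter and a hypersensitive GLP-1R were plated 12 h at 37 °C and exposed to compounds for 4-6 hr at 37 °C, 5% CO2. Luminescence was read 12 min after adding detection reagent.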

[8] = qHTS of Nrf2 Activators: LOPAC Validation (AID 624149)
Summary of the method: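 AREc32_Fluc cells, 1000/well in OPTI-MEM with 5% FBS, grown overnight, then exposed to compounds for 24 hr at 37 deg C, 5% CO2. ARE-driven firefly luciferase read by Steady-Glo luminescence after 30 min at RT.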

[9] = HTS Assay for Allosteric Antagonists of the Human D2 Dopamine Receptor: Hit Validation in HTRF (AID 624455);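 note: stable D1 dopamine receptor cell line scored for blocking the D1 response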
Summary of the method: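 Hit validation in cells stably expressing the D1 dopamine receptor, run in HTRF format. Compounds were tested for their ability to inhibit the D1-mediated response.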

Sequence of Glucagon-like peptide 1 receptor (Homo sapiens) (P43220 whole entry, looked up): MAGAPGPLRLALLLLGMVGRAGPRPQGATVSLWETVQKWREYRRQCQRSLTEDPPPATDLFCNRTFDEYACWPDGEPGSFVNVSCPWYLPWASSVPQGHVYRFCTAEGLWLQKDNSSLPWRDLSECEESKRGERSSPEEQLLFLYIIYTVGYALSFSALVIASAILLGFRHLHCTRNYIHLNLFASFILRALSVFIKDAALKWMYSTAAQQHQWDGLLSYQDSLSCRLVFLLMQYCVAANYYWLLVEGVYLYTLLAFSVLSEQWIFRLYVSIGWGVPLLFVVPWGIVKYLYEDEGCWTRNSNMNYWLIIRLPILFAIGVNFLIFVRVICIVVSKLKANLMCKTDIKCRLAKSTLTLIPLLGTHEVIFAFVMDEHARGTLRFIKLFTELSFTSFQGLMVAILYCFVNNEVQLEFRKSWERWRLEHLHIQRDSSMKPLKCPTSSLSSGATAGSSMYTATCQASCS
Sequence of Glutaminase kidney isoform, mitochondrial (Homo sapiens) (O94925 whole entry, looked up, canonical isoform): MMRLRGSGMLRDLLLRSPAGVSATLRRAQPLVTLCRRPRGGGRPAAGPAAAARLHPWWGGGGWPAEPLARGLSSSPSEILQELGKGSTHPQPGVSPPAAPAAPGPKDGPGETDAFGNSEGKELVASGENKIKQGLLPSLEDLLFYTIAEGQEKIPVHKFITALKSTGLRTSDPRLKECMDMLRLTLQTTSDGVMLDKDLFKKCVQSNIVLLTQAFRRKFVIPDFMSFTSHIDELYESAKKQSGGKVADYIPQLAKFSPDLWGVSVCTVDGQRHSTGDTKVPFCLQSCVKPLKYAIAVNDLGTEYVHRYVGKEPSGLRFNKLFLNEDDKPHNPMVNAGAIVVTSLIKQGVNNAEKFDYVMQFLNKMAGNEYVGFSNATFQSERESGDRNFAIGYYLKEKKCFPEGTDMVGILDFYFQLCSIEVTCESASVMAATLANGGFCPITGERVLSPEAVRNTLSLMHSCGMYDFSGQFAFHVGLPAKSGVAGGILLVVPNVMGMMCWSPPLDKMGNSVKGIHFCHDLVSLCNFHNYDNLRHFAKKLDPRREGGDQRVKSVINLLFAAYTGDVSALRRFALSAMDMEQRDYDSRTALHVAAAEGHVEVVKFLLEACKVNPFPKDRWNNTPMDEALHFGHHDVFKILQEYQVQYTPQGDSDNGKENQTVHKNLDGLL

C=CC[C@@H]1/C=C(\C)C[C@H](C)C[C@H](OC)[C@H]2O[C@@](O)(C(=O)C(=O)N3CCCC[C@H]3C(=O)O[C@H](/C(C)=C/[C@@H]3CC[C@@H](O)[C@H](OC)C3)[C@H](C)[C@@H](O)CC1=O)[C@H](C)C[C@@H]2OC
ratio activity, negative = inhibition [1]: -24.4% (inactive)

CCCCC
Potency [2]: inactive
ratio activity, negative = inhibition [1]: 1.47% (inactive)

CCOC(=O)Cc1ccc(-c2ccccc2)cc1
Potency [2]: inactive
Potency [3]: inactive
ratio activity, negative = inhibition [1]: 4.96% (inactive)

ClC(Cl)Cl
Potency [2]: inactive
Potency [3]: inactive
ratio activity, negative = inhibition [1]: 4.84% (inactive)
Potency [4]: inactive

CN[C@@H]1[C@H](O[C@H]2[C@H](O[C@H]3[C@H](O)[C@@H](O)[C@H](N=C(N)N)[C@@H](O)[C@@H]3N=C(N)N)O[C@@H](C)[C@]2(O)C=O)O[C@@H](CO)[C@H](O)[C@H]1O
Potency [2]: inactive
Potency [3]: inactive
ratio activity, negative = inhibition [1]: 0% (inactive)

O=C(OCc1ccccc1)c1ccc(O)cc1
Potency [2]: inactive
ratio activity, negative = inhibition [1]: -2.42% (inactive)

CCC(Cc1c(I)cc(I)c(O)c1I)C(=O)O (stereo not drawn)
Potency [2]: inactive
Potency [3]: inactive
ratio activity, negative = inhibition [1]: 3.55% (inactive)

CCCCCCCCCCCCCCCCCC(=O)OC[C@@H](O)[C@H]1OC[C@H](O)[C@H]1O
Potency [2]: inactive
Potency [3]: inactive
ratio activity, negative = inhibition [1]: 1.3% (inactive)
Potency [4]: inactive

Cc1c(Cl)cccc1Nc1ncccc1C(=O)O
Potency [2]: inactive
Potency [3]: inactive
ratio activity, negative = inhibition [1]: -7.17% (inactive)

[O-][N+](=Nc1ccccc1)c1ccccc1
Potency [2]: inactive
ratio activity, negative = inhibition [1]: 3.38% (inactive)

C(=C\c1ccncc1)/c1ccccc1
Potency [3]: inactive
ratio activity, negative = inhibition [1]: -6.31% (inactive)

CC(C)(Oc1ccc(C2CCCc3ccccc32)cc1)C(=O)O (stereo not drawn)
Potency [3]: inactive
ratio activity, negative = inhibition [1]: -0.979% (inactive)

O=C1c2ccccc2C(=O)C1c1ccc(Cl)cc1
Potency [2]: inactive
Potency [3]: inactive
ratio activity, negative = inhibition [1]: -9.28% (inactive)

CN(C)C=Nc1c(I)cc(I)c(CCC(=O)O)c1I
Potency [2]: inactive
Potency [3]: inactive
ratio activity, negative = inhibition [1]: 2.26% (inactive)

Oc1ccc(/C=C/c2cc(O)cc(O)c2)cc1
Potency [5]: 5.01 µM (active)
outcome [6]: inactive
outcome [7]: inactive
outcome [8]: inactive
outcome [9]: inactive
Potency [4]: 19.3 µM (active) and 37.6 µM (active)

[O]=[Bi][O]C(=O)[O][Bi]=[O]
Potency [2]: inactive
ratio activity, negative = inhibition [1]: -4.42% (inactive)

CC(C)CCC[C@@H](C)[C@H]1CC[C@H]2[C@@H]3CC=C4C[C@@H](O)CC[C@]4(C)[C@H]3CC[C@]12C
Potency [2]: inactive
Potency [3]: inactive
ratio activity, negative = inhibition [1]: 7.26% (inactive)
Potency [4]: 54.5 µM (active)

Nc1ncnc2c1ncn2[C@H]1CC[C@@H](CO)O1
Potency [2]: inactive
Potency [3]: inactive
Potency [4]: inactive

CCN(CC)CCC(=O)N1c2ccccc2Sc2ccc(Cl)cc21
Potency [3]: 10.2 µM (active)

Nc1ncnc2c1ncn2CCOCP(=O)(O)O
Potency [2]: inactive
Potency [3]: inactive
ratio activity, negative = inhibition [1]: 0.57% (inactive)

O=C(c1cc2ccccc2o1)N1CCN(Cc2ccccc2)CC1
Potency [2]: inactive
Potency [3]: inactive
ratio activity, negative = inhibition [1]: 2.34% (inactive)

CC1CCC(NC(=O)N(CCCl)N=O)CC1 (stereo not drawn)
Potency [2]: inactive
Potency [3]: inactive
ratio activity, negative = inhibition [1]: 2.89% (inactive)

COc1cc2c(cc1OC)[C@@H](Cc1cc(OC)c(OC)c(OC)c1)[N+](C)(CCCOC(=O)CC/C=C/CCC(=O)OCCC[N+]1(C)CCc3cc(OC)c(OC)cc3[C@H]1Cc1cc(OC)c(OC)c(OC)c1)CC2 (stereo partly drawn)
Potency [2]: inactive
Potency [3]: inactive
ratio activity, negative = inhibition [1]: -5.32% (inactive)

CC(=O)Oc1cccc(C(=O)O)c1OC(C)=O
ratio activity, negative = inhibition [1]: 10.8% (inactive)

CC(C)O
Potency [2]: inactive
Potency [3]: inactive
ratio activity, negative = inhibition [1]: -7.58% (inactive)

CO[C@H]1C[C@@H]2CC[C@@H](C)[C@@](O)(O2)C(=O)C(=O)N2CCCC[C@H]2C(=O)O[C@H]([C@H](C)C[C@@H]2CC[C@@H](OC(=O)C(C)(CO)CO)[C@H](OC)C2)CC(=O)[C@H](C)/C=C(\C)[C@@H](O)[C@@H](OC)C(=O)[C@H](C)C[C@H](C)/C=C/C=C/C=C/1C
Potency [2]: inactive
Potency [3]: inactive
ratio activity, negative = inhibition [1]: -3.79% (inactive)

CC(C)NCC(O)COc1ccccc1-n1cccc1 (stereo not drawn)
Potency [2]: inactive
Potency [3]: inactive
ratio activity, negative = inhibition [1]: -5.07% (inactive)

CC(C)[C@@H]1CC[C@@H](C)C[C@H]1O
Potency [4]: inactive

C=C(C)C1CC=C(C)CC1 (stereo not drawn)
Potency [2]: inactive
Potency [3]: inactive
ratio activity, negative = inhibition [1]: -0.885% (inactive)
Potency [4]: inactive and 1.12 mM (active)

O=C1c2ccccc2C(=O)c2c1ccc(O)c2O
Potency [3]: inactive
ratio activity, negative = inhibition [1]: 0.767% (inactive)

OCc1ccccc1
Potency [2]: inactive
ratio activity, negative = inhibition [1]: -1.75% (inactive)

CC/C=C\C/C=C\C/C=C\CCCCCCCC(=O)O
Potency [2]: inactive
Potency [3]: inactive
ratio activity, negative = inhibition [1]: 3.48% (inactive)
Potency [4]: 42.2 µM (active)

C[C@H](CCC(=O)O)[C@H]1CC[C@H]2[C@@H]3[C@H](O)C[C@@H]4C[C@H](O)CC[C@]4(C)[C@H]3C[C@H](O)[C@]12C
Potency [4]: inactive

CCCCCc1ccc(C)cc1O
Potency [3]: inactive
ratio activity, negative = inhibition [1]: 4.39% (inactive)

Cc1cccc(Nc2ncccc2C(=O)O)c1C
Potency [2]: inactive
ratio activity, negative = inhibition [1]: 6.34% (inactive)

CN1C(C(=O)Nc2ccccn2)C(=O)c2sc(Cl)cc2S1(=O)=O (stereo not drawn)
Potency [2]: inactive
ratio activity, negative = inhibition [1]: 6.16% (inactive)

CN(CCO)CC(O)Cn1cnc2c1c(=O)n(C)c(=O)n2C (stereo not drawn) (tested in a mixture with another compound)
Potency [2]: inactive
Potency [3]: inactive
ratio activity, negative = inhibition [1]: 1.27% (inactive)
Potency [4]: inactive

CO[C@@H]1[C@H](OC(=O)/C=C/C=C/C=C/C=C/C(=O)O)CC[C@]2(CO2)[C@H]1[C@@]1(C)O[C@@H]1CC=C(C)C
Potency [4]: 13.7 µM (active)

CNC(=O)C[C@@H](N)C(=O)N[C@@H](C(=O)N[C@@H]1C(=O)N2[C@@H]1SC(C)(C)[C@@H]2C(=O)O)c1ccc(O)cc1
Potency [2]: inactive
Potency [3]: inactive
ratio activity, negative = inhibition [1]: -2.79% (inactive)

From PubChem BioAssay (NCATS)
